# Bioassay records (PubChem)
# NCOA3 inh: human NCOA3 inhibition. HEK293 GAL4-SRC3 luciferase reporter, luminescence. inhibition, % at 3.6 µM. hit rate 0.17% among 360,000;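 active = inhibition above a per-campaign cutoff, the mean of all compounds plus 3 SD, cut at about 60% in these data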;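 also: 0% = DMSO-treated cells and 100% = gossypol-treated cells at 36 µM; higher means less SRC3-driven luciferase light from the GAL4 reporter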
# COUP-TFII inh: NR2F2 (human) inhibition, primary screen; P24468; HEK293T NGFI-A luciferase reporter, luminescence; inhibition, % at 8.6 µM; hit rate 0.7% among 370,000; AID 686940;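 active = inhibition above a per-plate cutoff, mean inhibition of test wells between control levels plus 3 SD, cut at about 38% in these data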;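 also: cells cotransfected with COUP-TFII expression vector driving the NGFI-A reporter; 0% = median of COUP-TF2 test wells and 100% = reporter-only cells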
# LRH-1 inv ag: suppresses constitutive activity of human LRH-1; O00482; HEK293T StAR-luciferase reporter, LRH-1 transfected, 24 h; inhibition, % at 3.6 µM; hit rate 0.13% among 360,000; AID 602396;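 active = inhibition above the mean inhibition of all tested compounds plus 3 SD, cut at about 73% in these data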;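 also: 0% = DMSO wells and 100% = reporter-only cells lacking LRH-1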
# Target sequence (O00482 whole entry, looked up): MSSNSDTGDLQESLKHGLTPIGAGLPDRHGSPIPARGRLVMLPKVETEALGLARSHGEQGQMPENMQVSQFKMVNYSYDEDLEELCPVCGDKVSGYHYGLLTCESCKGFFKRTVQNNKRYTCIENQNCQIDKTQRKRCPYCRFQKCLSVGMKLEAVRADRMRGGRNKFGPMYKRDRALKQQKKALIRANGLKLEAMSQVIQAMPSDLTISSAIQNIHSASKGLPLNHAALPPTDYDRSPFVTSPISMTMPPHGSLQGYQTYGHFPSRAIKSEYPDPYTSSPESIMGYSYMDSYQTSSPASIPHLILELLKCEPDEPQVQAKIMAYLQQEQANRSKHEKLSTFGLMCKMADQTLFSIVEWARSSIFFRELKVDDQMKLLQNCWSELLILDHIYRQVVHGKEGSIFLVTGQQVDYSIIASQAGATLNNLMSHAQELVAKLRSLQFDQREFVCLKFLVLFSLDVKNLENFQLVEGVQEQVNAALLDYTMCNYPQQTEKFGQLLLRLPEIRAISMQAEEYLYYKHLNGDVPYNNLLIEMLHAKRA
# NCOA1 inh: inhibits human SRC1 coactivator; AID 588354; HEK293 GAL4-SRC1 luciferase reporter, luminescence; hit rate 0.12% among 360,000; Q15788; inhibition, % at 3.6 µM;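 active = inhibition above the campaign mean plus 3 SD, with each screening campaign given its own cutoff, cut at about 60% in these data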;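 also: 0% = DMSO treated cells and 100% = gossypol at 36 µM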
# NCOA2 inhibitor: inhibits human steroid receptor coactivator 2 | Q15596 | HEK293 GAL4-SRC2 luciferase reporter, luminescence | hit rate 0.17% among 370,000 | inhibition, % at 9 µM;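 active = inhibition above the mean inhibition of all tested compounds plus 3 SD, set per campaign, cut at about 52% in these data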;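 also: 0% = DMSO treated cells and 100% = cells given Gossypol at 36 µM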
# Gli-Sufu block: antagonists of Gli-Sufu signaling; Sufu-KO-LIGHT fibroblasts, Gli luciferase reporter luminescence; inhibition, % at 5 µM; hit rate 0.74% among 340,000;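 active = inhibition above about 55%, limit read from the data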;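 also: 0% = DMSO-treated cells and 100% = wells with medium but no cells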
# Gli antag conf: Gli-SUFU antagonism confirmation, single concentration | shares compounds with Gli-Sufu block | Sufu-KO-LIGHT cells, Gli luciferase reporter, luminescence | inhibition, % at 5 µM | hit rate 40% among 2,500 | AID 602428;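 active = mean inhibition at 5 µM reaching about 45%, limit read from the data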;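 also: plate controls were DMSO-treated cells for no effect and wells lacking cells for full effect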
# SufuKO cytotox: cytotoxic in Gli-SUFU antagonist counter-screen. Sufu-KO-LIGHT cells cytotoxicity, ATP luminescence. hit rate 32% among 2,500. cytotoxicity, % at 5 µM. shares compounds with Gli-Sufu block. AID 651994;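 active = mean cytotoxicity at 5 µM above about 25%, limit read from the data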;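 also: cells exposed to compound overnight for roughly 16 to 18 hours; plate controls were DMSO wells with cells for no effect and medium without cells for full effect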
# Wnt3a cs: Wnt3a reporter inhibition counter-screen | shares compounds with Gli-Sufu block | Wnt-LIGHT cells, Wnt3a-driven luciferase reporter, luminescence | inhibition, % at 6.25 µM | hit rate 20% among 2,500;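 active = mean inhibition above about 25%, limit read from the data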
# Starred values were filed as active, the others as inactive; . = no result shown. The list is not random: actives were taken first. Their share in the collection is about 1.3%.
SMILES,NCOA3 inh,COUP-TFII inh,LRH-1 inv ag,NCOA1 inh,NCOA2 inhibitor,Gli-Sufu block,Gli antag conf,SufuKO cytotox,Wnt3a cs
CCCCc1nnn2c1C1c3cc(Br)ccc3CCN1C(=O)C2 (stereo not drawn),.,-5,.,.,-6,.,.,.,.
COc1ccccc1CNC(=O)N1CCC(c2nc3ccc(Cl)cc3[nH]2)CC1,.,6,.,.,-22,.,.,.,.
CCN(CC)S(=O)(=O)c1ccc(S(=O)(=O)Nc2c(C)nn(C)c2C)cc1,20,37,27,5,25,65*,54*,18,25*
C=CCn1c(SCC(=O)c2ccc(-c3ccccc3)cc2)nnc1-c1ccc(OC)cc1,.,7,.,.,13,.,.,.,.
CNC(=O)CSc1nc2nn(-c3ccccc3)c(=O)c-2c2n1CCCCC2,28,.,32,23,.,56*,23,6,-28
COc1ccc(S(=O)(=O)Cc2ccc(C(=O)NCC(OC)OC)o2)cc1,3,0,11,-1,28,54,20,11,1
C=CCn1c(SCc2c(C)noc2C)nc2ccccc2c1=O,11,-58,19,7,7,55,54*,58*,-16
CC1=C[C@]2(C[N+](Cc3ccccc3)=C(N)N2)n2c(=O)n(-c3ccccc3)c(=O)n2C1,.,-9,.,.,-15,.,.,.,.
O=C(CCCCCn1c(=S)[nH]c2ccc(N3CCOCC3)cc2c1=O)NCc1ccc(Cl)cc1,0,-4,-4,-23,-12,83*,17,15,-13
Cc1nc2nc(-c3cccs3)cn2nc1C,-18,-53,-46,-53,-79,53,-64,12,-27
CN1/C(=C\C(=S)Nc2ccccc2)C(C)(C)c2ccccc21,8,13,21,-18,6,65*,74*,16,28*
COc1ccc(-c2cc(C(=O)NN=Cc3ccc(C)s3)[nH]n2)cc1,.,-39,.,.,-6,.,.,.,.
CC(C)CCOC(=O)C[N+](C)(C)CCOC1CC2CCC1(C)C2(C)C (stereo not drawn),16,8,35,-3,11,77*,73*,23,23
Cc1ccc(-c2csc(NCCc3nc4cc(Cl)c(Cl)cc4n3CCCO)n2)cc1,-8,1,-13,-20,6,57*,25,35*,-59
COC(=O)C1CCCCN1C(=O)c1cc(COc2cccc3cccnc23)on1 (stereo not drawn),22,-9,0,6,-12,6,.,.,.
C[C@@H]1CCN(C2CC2)S(=O)(=O)c2ccc(N3CC[C@@H](O)C3)cc2O1,.,-1,.,.,-1,.,.,.,.
O=C(Nc1ccc(S(=O)(=O)N2CCOCC2)cc1)c1ccc(S(=O)(=O)N2CCOCC2)cc1,10,-9,1,-8,5,7,.,.,.
O=C(Nc1ccccc1Oc1cccnc1)C1CCCN(Cc2ccccc2O)C1 (stereo not drawn),6,-1,11,7,-31,51,14,28*,-12
C#CCNC(=O)C[C@H]1C[C@@]2(C(=O)OC)C(=C[C@H](C3CCCC3)O[C@@H]2C)N(CCc2ccc(OC)c(OC)c2)C1=O,.,10,.,.,-6,.,.,.,.
O=C(CCc1ccccc1)N[C@H]1/C(=N/O)CCC[C@]12C(=O)N(Cc1ccccc1)c1ccccc12,.,18,.,.,11,.,.,.,.
Cc1cc(C(=O)NNCc2ccccc2)no1,3,7,-22,-13,2,-9,.,.,.
Cc1ccc2c(c1)N(CCCC(=O)N(C)Cc1ccccc1Cl)C(=O)CO2,.,0,.,.,-25,.,.,.,.
Cc1cnccc1CN(C)Cc1nc(Cc2ccccc2Cl)no1,16,33,20,0,14,55*,31,10,-2
COc1ccccc1OCC(=O)NNC(=O)C1CCN(c2ncnc3sc(C)c(C)c23)CC1,36,2,1,-12,17,-8,.,.,.
COc1ccc(C2C(C(=O)N3CCOCC3)CC(=O)N2c2ccc(OC)cc2)cc1 (stereo not drawn),.,-1,.,.,-2,.,.,.,.
